Source: PubChem (National Center for Advancing Translational Sciences (NCATS))
Shown are actives, neighbours in structure and some others; about 3.4% of the full set was active somewhere.
Mito fusion yeast: mitochondrial division inhibition or fusion activation | S. cerevisiae fusion-defective mutant growth rescue, CellTiterGlo 48 h | Potency, µM (titrated, usually from 46.1 µM), for inactives: at the top dose growth rescue (activation), usual class: activators | actives 0.23% (n = 320,000) | AID 485298; further: % of control where 0% means no effect; nearly all actives have a fitted effect of over 45% in size
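Luminescent cell viability in 1536-well qHTS format served as the measure of rescued growth in ts fusion-mutant S. cerevisiae cultured on non-fermentable YPEG for 48 hours at 37C.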
GLS inh: inhibitors of human glutaminase (GLS) | actives 0.21% (n = 410,000) | AID 624170 | Potency, µM (titrated, usually from 45.5 µM), without a hit: at the top dose activity change, negative = inhibition, usual class: inhibitors | GLS enzymatic activity, qHTS titration; further: on the % scale 0 is the no-effect control and ±100 the full control effect
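hKGA; 45 mM KH2PO4 pH 8.2 + 0.02% Tween-20; cpd via pin tool; 1 mM Gln soln; GluOx/HRP/Amplex Red; RT 30 min; fluor. t0 & final.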
PLK1 PBD inh: PLK1 (human) polo-box domain binding inhibition. Plk1 PBD binding of FITC phosphopeptide, fluorescence polarization. AID 720504. actives 2.8% (n = 360,000). P53350. Potency, µM, for inactives: max response, negative = inhibition, usual class: inhibitors; further: series mostly up to about 57 µM; on the % scale 0 is the no-effect control and ±100 the full control effect; nearly all actives have a fitted effect of over 65% in size
PKM2 activator: increases activity of human pyruvate kinase M2. AID 1631. P14618. purified PKM2, Kinase-Glo ATP luminescence, activation; response scale: 0% is enzyme alone, no compound. Potency, µM (doses to about 57.5 µM), without a hit: at the top dose activation, usual class: activators. actives 0.34% (n = 260,000); further: on the % scale 0 is the no-effect control and ±100 the full control effect; nearly all actives have a fitted effect of over 55% in size
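Purified hPK-M2 (>95% pure) converted ADP (0.1 mM final) to ATP with 0.5 mM PEP in 50 mM imidazole pH7.2, KCl, MgCl2, Tween 20, BSA; 1 h at room temperature. ATP detected by Kinase-Glo luminescence.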
VDR inhibitor: vitamin D3 receptor (human) inhibition; VDR-SRC2-3 peptide fluorescence polarization, 2 h; actives 0.93% (n = 400,000); Potency, µM, for the others: max response, negative = inhibition, most hits filed as inhibitors; P11473; further: on the % scale 0 is the no-effect control and ±100 the full control effect
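FP read-out; VDR + SRC2-3 coactivator peptide; 23 nl compound by pintool; 2 h RT incubation; reagents held at 4 deg C, protected from light.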
GCN5L2 inh: blocks human GCN5L2 histone acetyltransferase | Q92830 | GCN5L2 HAT assay, ThioGlo1 CoA-SH fluorescence | Potency, µM (titrated, usually from 58.9 µM), without a hit: at the highest dose activity change, negative = inhibition, most hits filed as inhibitors | actives 0.21% (n = 390,000) | AID 504327; further: on the % scale 0 is the no-effect control and ±100 the full control effect
Target sequence (Q92830 whole entry, looked up): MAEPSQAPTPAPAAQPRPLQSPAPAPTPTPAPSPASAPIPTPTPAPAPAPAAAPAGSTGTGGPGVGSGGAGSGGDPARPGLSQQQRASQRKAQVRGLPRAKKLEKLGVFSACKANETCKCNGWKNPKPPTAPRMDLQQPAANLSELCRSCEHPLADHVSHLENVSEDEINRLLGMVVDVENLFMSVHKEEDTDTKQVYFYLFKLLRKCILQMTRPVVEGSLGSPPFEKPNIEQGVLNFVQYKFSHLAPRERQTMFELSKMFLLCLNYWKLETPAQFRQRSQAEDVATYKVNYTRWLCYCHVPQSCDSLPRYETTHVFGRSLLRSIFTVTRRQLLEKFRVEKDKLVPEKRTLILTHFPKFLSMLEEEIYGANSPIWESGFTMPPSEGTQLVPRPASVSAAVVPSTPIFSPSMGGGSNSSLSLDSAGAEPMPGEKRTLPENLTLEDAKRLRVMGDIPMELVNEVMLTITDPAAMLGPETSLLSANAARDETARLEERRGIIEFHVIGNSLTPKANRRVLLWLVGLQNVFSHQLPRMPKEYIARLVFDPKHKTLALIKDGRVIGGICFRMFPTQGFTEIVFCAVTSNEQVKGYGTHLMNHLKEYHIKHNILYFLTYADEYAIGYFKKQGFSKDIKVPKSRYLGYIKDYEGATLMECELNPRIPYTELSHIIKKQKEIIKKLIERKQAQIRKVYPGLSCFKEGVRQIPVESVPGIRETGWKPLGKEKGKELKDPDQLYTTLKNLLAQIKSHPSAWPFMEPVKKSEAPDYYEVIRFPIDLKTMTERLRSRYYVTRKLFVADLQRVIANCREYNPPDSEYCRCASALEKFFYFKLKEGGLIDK
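GCN5L2 (20nM final) in 50mM HEPES, 0.1mM EDTA pH 7.5, 0.01% Tween-20 was preincubated 15 min at room temperature with compound, then given ThioGlo1 (50uM), H3(1-25) peptide (75uM) and acetyl-CoA (70uM); CoA-thiol fluorescence (Ex340/Em540) was read at 0 and 20 min.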
The depositor's hits bear a star; ? = inconclusive; nt = not tested or not shown; ! = repeats disagree. The call rests on the fitted dose curve; in most records, active means well fitted curve in the direction sought with a large enough effect; inconclusive means small, poorly fitted or top-dose-only effect, or another doubt; inactive means no such curve, though single readings can be large; an effect the other way counts as inactive or inconclusive. Potency means the concentration at half of the fitted maximal effect.

SMILES	Mito fusion yeast	GLS inh	PLK1 PBD inh	PKM2 activator	VDR inhibitor	GCN5L2 inh
Clc1ccc(-c2csc3ncnc(Cl)c23)cc1	-29%	2%	-8%	4%	3%	-5%
N#Cc1cnc2c(-c3ccccc3)c(-c3ccccc3)nn2c1N	0%	?	19µM*	-2%	?	3%
COC1=C(C(=O)O)N2C(=O)[C@@H](NC(=O)C(N)C3C=CCC=C3)[C@H]2SC1 (stereo partly drawn)	nt	0%	nt	nt	nt	nt
COCCn1c(=O)c(-c2cccs2)nc2cnc(Oc3ccc(OC)cc3)nc21	nt	nt	nt	nt	-26%	-25%
N#Cc1ccccc1NC(=O)COC(=O)CCc1ccccc1	0%	11%	-4%	-2%	-15%	-2%
CCc1ccc(O)c(N=Cc2ccccc2O)c1	-4%	1%	0%	10%	5%	-4%
CCCC1NC(=O)c2cccnc2-n2c1nc1cc(F)c(F)cc1c2=O (stereo not drawn)	nt	-1%	-10%	nt	nt	nt
Cn1c(=O)c2[nH]c(-c3ccccc3)c(O)c2n(C)c1=O	2%	33%	27µM*	1.4µM*	-19%	-5%
Cc1cccc(-n2c3nc(=O)[nH]c(=O)c-3cc3c(C)nn(-c4ccccc4)c32)c1C	-1%	3%	-5%	-5%	-10%	-2%
C=C[C@@H]1c2cc(C)ccc2N(S(=O)(=O)c2ccc(C)cc2)[C@H](c2ccccc2C(F)(F)F)C1(C#N)C#N	7%	2%	-8%	nt	-7%	-3%
c1ccc(-c2ccc(N3CCCC4(CCNCC4)C3)cc2)cc1	nt	nt	nt	nt	?	-17%
c1ccc2c(CCC3CCNCC3)c[nH]c2c1	nt	17%	nt	nt	nt	nt
CCC1=C2CC[C@H]3C(=O)N(CC)C(=O)[C@H]3[C@H]2[C@@]2(Cc3ccccc3)C(=O)N(CC3CC3)C(=O)N2C1=O	nt	nt	nt	-6%	nt	nt
c1ccc(-c2nc(NCc3cccs3)c3ccccc3n2)cc1	13%	-2%	1%	-2%	2%	-12%
CC(=O)c1cc(O)c2ccccc2c1O	-25%	6%	5.3µM*	3%	32µM*	?
O=C(CN1CCc2ccccc21)NC(=O)NCc1ccccc1	4%	0%	27µM*	7%	-6%	-12%
O=c1c2cc(N3CCOCC3)ccc2[nH]c(=S)n1Cc1ccco1	-5%	-7%	?	?	79µM*	?
Cc1cccc(-n2c(O)c(C=Nc3ccccc3O)c3ccccc3c2=O)n1	2%	-18%	12%	-1%	-6%	-7%
C=C1C(=O)OC2CC1C(OC(C)=O)CC(C)=CCCC(C)=CCC[C@@]2(C)O (stereo partly drawn)	nt	nt	nt	nt	35µM*	-10%
Cc1ccc(CNC(=O)CCS(=O)(=O)c2cc(Br)cc3c2N(C(=O)C2CC2)CC3)o1	14%	3%	-20%	7.9µM*	-7%	-2%
COc1ccc2cc1Oc1cc3c(cc1OC)CC[N+](C)(C)C3Cc1ccc(cc1)Oc1c(OC)c(OC)cc3c1C(C2)[N+](C)(C)CC3 (stereo not drawn)	nt	-2%	nt	nt	-1%	20µM*
CN1CCN(S(=O)(=O)c2ccc(NC(=S)NC(=O)c3ccccc3)cc2)CC1	-2%	19%	27µM*	-4%	-2%	-9%
CCOC(=O)c1c(-c2ccc(C)cc2)csc1NC(=O)c1cc(=O)c2cc(C)ccc2o1	nt	-11%	nt	nt	28µM*	?
COc1ccc(/C=C(\C#N)C(=O)C(C)(C)n2cncn2)cc1	0%	-1%	13µM*	-2%	5%	-15%
O=C(C1CCCCC1)N(CCN1CCN(c2ccccc2CO)CC1)c1ccccn1	nt	nt	nt	nt	5%	1%
O=C(c1cccc(Cl)c1)N1CCn2c1nc1ccccc12	6%	10%	9%	-7%	-13%	0%
COC(=O)CCCCCCCCC(O)CN(C)C (stereo not drawn)	-6%	52%	27µM*	-6%	?	2%
CC1=C(/C=C/C(=C/C=C/C(C)=C/C(=O)O)c2ccc(C)cc2)C(C)(C)CCC1	nt	nt	nt	nt	22µM*	-18%
Cc1nnc(SCc2nc3scc(-c4ccccc4)c3c(=O)[nH]2)s1	4%	-13%	-9%	28µM*	-5%	-4%
